A selection: hits, their analogues and other compounds. The true share with any hit is near 4.7%.
TRHR PAM: TRH receptor (human) allosteric enhancement | TRHR cells, fluo-8 calcium fluorescence, EC20 TRH enhancement | enhancement, % at 2 µM | hit rate 0.66% among 360,000; in the data active = enhancement above about 30%
Target sequence (P34981 whole entry, looked up): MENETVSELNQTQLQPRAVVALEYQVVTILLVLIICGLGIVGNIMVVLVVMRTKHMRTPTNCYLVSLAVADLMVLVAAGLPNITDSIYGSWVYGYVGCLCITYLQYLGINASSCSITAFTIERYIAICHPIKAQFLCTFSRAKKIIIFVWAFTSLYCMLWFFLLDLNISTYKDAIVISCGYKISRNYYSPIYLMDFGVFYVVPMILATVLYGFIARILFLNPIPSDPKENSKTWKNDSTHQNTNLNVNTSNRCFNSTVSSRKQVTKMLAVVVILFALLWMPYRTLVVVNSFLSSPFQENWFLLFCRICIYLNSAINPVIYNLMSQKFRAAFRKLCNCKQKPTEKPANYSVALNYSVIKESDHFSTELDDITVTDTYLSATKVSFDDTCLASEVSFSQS
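Enhancer read-out: after compound pinning and an initial kinetic agonist-mode read, an EC20 of TRH (10 nM final) was injected and fluo-8 calcium signal (Ex 480/Em 530) followed at 1 s/cycle for 100 cycles in TRHR-expressing cells.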
D1 ag: activates the human D1 dopamine receptor; P21728; HEK293 T-REx D1 cells, calcium flux, agonist mode; activation, % at 2 µM; hit rate 1% among 360,000
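Agonism was scored from calcium flux recorded over 180 s (1 read/s) after pintool compound addition, following a 10-cycle baseline. Cells were inducible force-coupled HEK293 TREx D1, plated overnight at 30 C and loaded with no-wash calcium dye.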
TRHR ag: agonists of human TRH receptor. AID 493084. P34981. hit rate 0.18% among 360,000. TRHR cells, calcium flux fluo-8, FDSS agonist mode. activation, % at 2 µM
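TRHR-expressing cells loaded with fluo-8 calcium dye; 23 nL library compound pin-transferred, kinetic FDSS fluorescence (Ex 480/Em 530) recorded about 180 s for agonist-induced calcium release, before a 10 nM TRH EC20 addition for potentiator mode.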
D1 PAM: enhances dopamine response at the human D1 receptor; AID 504651; potentiation, % at 10 µM; HEK293 TREx D1 cells, calcium flux, dopamine EC20 potentiation; P21728; hit rate 0.036% among 360,000; in the data active = potentiation above about 30%
D1 antag: antagonists of human D1 dopamine receptor; hit rate 3.2% among 360,000; HEK293 TREx D1 cells, calcium flux, dopamine EC80; active compounds read low; activity change, negative = inhibition, % at 10 µM; P21728; in the data active = activity change below about -30%
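Cells carrying a force-coupled, tetracycline-inducible human D1 receptor report calcium flux. Each well gets a 10 s baseline, compound with 180 s monitoring, then an EC80 dopamine stimulus with a second 180 s kinetic read.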
A number is an active result; i = inactive; nt = no result shown. Rule as the data show it, unless noted: active = activation above about 30%; inactive = the rest.

SMILES | TRHR PAM | D1 ag | TRHR ag | D1 PAM | D1 antag
COCCCNC(=O)/C(C#N)=C/c1ccc(F)cc1 | i | i | i | i | i
Cc1ccc2c(c1)C(c1ccccc1)N(C(=O)c1ccc(S(=O)(=O)N3CCCCC3)cc1)CC(=O)N2 (configuration not stated) | i | i | i | i | -48
CCCCCc1cc(=O)oc2c(C(CCN3CCN(c4ccccc4)CC3)c3ccc4c(c3)OCO4)c(OC)cc(OC)c12 (configuration not stated) | i | i | i | i | -31
CCCN(c1ccccc1C(=O)O)S(=O)(=O)c1ccc2c(c1)n(C)c(=O)n2C | i | i | i | i | i
CCCCC[C@H]1CN(C2CCCCC2)C(=O)[C@@H]1CC(=O)NCc1ccccc1 | i | i | i | i | i
O=C(Nc1ccccc1)N1CCN(c2cccc(C(F)(F)F)c2)CC1 | i | i | i | i | -34
CCOC(=O)N1CCC(N2CCN(S(=O)(=O)c3ccc(OC)cc3)CC2)CC1 | i | i | i | i | -36
CCCCn1c(N)c(Br)c(=O)[nH]c1=O | i | i | i | i | i
Nc1c(C(=O)Nc2ccccc2)nnn1Cc1ccc(F)cc1Cl | i | 88 | i | i | -31
Cc1cc(=O)oc(C)c1C(=O)NCCc1ccccc1 | i | i | i | i | -32
Cc1cc2n(n1)C(c1sccc1C)Nc1c(C)cccc1-2 (configuration not stated) | i | i | i | i | i
CCOCCCNC(=O)C(NC(=O)Cc1cccs1)c1ccc(C)cc1 (configuration not stated) | i | i | i | i | -43.7
Cc1cccc(-c2nc(NCCCN3CCOCC3)c3ccccc3n2)c1 | i | 50.0 | i | i | i
O=C(C[n+]1cc(-c2ccc(Cl)c(Cl)c2)n2c1CCC2)N1c2ccccc2Sc2ccccc21 | i | i | i | i | -39
C=CCc1ccccc1OCCNCCCOC | i | i | i | i | -46
Cn1c(=O)c([N+](=O)[O-])c(NCCc2ccccc2)c2ccccc21 | i | i | i | i | i
Cc1ccccc1OC(=O)CSc1nnc(-c2ccc(F)cc2)o1 | i | i | i | i | i
Cc1nc2sc3c(c2c(=O)[nH]1)CCC3 | i | i | i | i | i
Brc1ccccc1OCCCN1CCCC1 | i | i | i | i | -45
CCN(C(=O)COC(=O)c1c(C)nsc1NC)c1ccccc1 | i | 31 | i | nt | i
Cc1ccc([N+](=O)[O-])c(OCCN2CCc3ccccc3C2)c1 | i | i | i | i | -52
Cc1cc(C)c(S(=O)(=O)N/N=C/c2ccc3c(c2)OCO3)c(C)c1 | i | i | i | i | -72
O=C(N/N=C/c1cccnc1)c1ccc(NC(=O)c2ccccc2Cl)cc1 | 31 | i | i | i | i
CC1CCN(CCCOc2ccc(Br)cc2Cl)CC1 | i | 52 | i | i | -68
CCc1ccc(CNC(=O)c2nn(-c3ccc(OC)c(Cl)c3)c(=O)c3c2c2ccccc2n3C)cc1 | i | i | i | i | i
SMILES | TRHR PAM | D1 ag | TRHR ag | D1 PAM | D1 antag
CC(=O)Nc1ccc(NC(=O)CSc2nnc(NC(=O)C3CC3)s2)cc1 | i | i | i | i | i
CC(C)(C)OC(=O)NCCc1nnc(SCc2ccccc2)o1 | i | i | i | i | i
CCOC(=O)Cc1csc(NC(=O)c2ccc(NC(C)=O)cc2)n1 | i | i | i | i | i
COc1ccc(C(=O)NCC(=O)OCc2nc(N)nc(Nc3ccccc3C)n2)cc1 | i | i | i | i | i
CCCC(CCC)C(=O)Nc1cccc(-c2cn3c(n2)SCC3)c1 | i | i | i | i | i
COCC(C)(C)COS(N)(=O)=O | i | i | i | i | i
O=S(=O)(c1ccc(C(F)(F)F)cc1)N1CCN(S(=O)(=O)c2ccc3c(c2)OCCO3)CC1 | i | i | i | i | i
CCOC(=O)C1CCN(S(=O)(=O)c2ccc(NC(=O)c3ccco3)cc2)CC1 | i | i | i | i | -33
Cc1ccc2[nH]c(O)c(N=NC(=O)CCc3ccccc3)c2c1Br | 32 | i | i | i | i
Nc1nc(N)c2cc(Sc3ccc4ccccc4c3)ccc2n1 | i | 33 | i | i | i
Cc1cc(Br)ccc1NC(=O)CN(C)C(=O)CCSc1ccc(F)cc1 | i | i | i | i | -35
O=C(CCNC(=O)Cn1ccc2ccccc2c1=O)NCCCN1CCOCC1 | i | i | i | i | i
N#CC1=C2SCC(O)(c3ccccc3)N2C(=O)CC1c1cccs1 (configuration not stated) | i | 63 | i | i | i
O=C(CN1CCN(CCOCCO)CC1)N1c2ccccc2Sc2ccc(Cl)cc21 | i | i | i | i | i
COc1ccc(N2CCN(C(=O)C3CCN(C(=O)c4cccc(Cl)c4)CC3)CC2)cc1 | i | i | i | i | i
CCOC(=O)c1c(NC(=O)CSc2cn(CCNC(=O)c3c(F)cccc3F)c3ccccc23)sc2c1CCC2 | i | i | i | i | i
Cc1nc2ccc(NC(=O)c3ccc(S(=O)(=O)N(C)c4ccccc4)cc3)cc2s1 | i | i | i | i | -35
CC(=O)c1cccc(NC(=O)CN2C(=O)CN(C)C(=O)c3ccccc32)c1 | i | i | i | i | i
O=C(Nc1cccc([N+](=O)[O-])c1)c1ccc2ccccc2c1O | i | i | i | i | -33
COc1ccc(C2N3CC4(C)CN2CC(C)(C3)C4O)cc1 (configuration not stated) | i | i | i | i | i
O=[N+]([O-])c1cc(S(=O)(=O)N2CCOCC2)ccc1N1CCCC1 | i | i | i | i | -31
OC(COc1ccc(CNCCc2ccc(C(F)(F)F)cc2)cc1)CN1CCCCC1 (configuration not stated) | i | 34.5 | i | i | -37.5
COc1ccc2c(c1)C(C)=CC(C)(C)N2S(=O)(=O)c1ccc(NC(C)=O)cc1 | i | i | i | i | i
COc1ccc(/C=C/c2ccncc2)cc1 | i | i | i | i | -34
c1ccc(-c2nc(NCCCN3CCOCC3)c3ccccc3n2)cc1 | i | i | i | i | i
